About 620 (0.62%) of roughly 100,000 compounds were called active. Rule for the calls: active = z-score of 3 or more in at least 2 runs; inactive = the rest. The entries come from a sample that favours actives as a whole.

The assay is described as follows: TAR RNA-Tat peptide displacers, HIV-1, primary screen, biochemical, FRET, FAM/TAMRA-labeled Tat (AID 1259389). Conditions: HIV-1 TAR RNA, Tat peptide displacement FRET; hits give high values.
For the molecule `CCN(CC)C(=O)CCc1nc(CN2CCN(S(=O)(=O)c3cccs3)CC2)no1`, the z-score is -6.66 (inactive).
Then `CCOc1ccc(-c2nc3c(s2)CN(S(=O)(=O)c2cccc4nsnc24)CC3)cc1`, with 0.4 (inactive); and `COc1cc(C2OC(c3ccc(Br)cc3)=NN2C(C)=O)ccc1OC(C)=O` (centres undefined), with 1.63 (inactive).
For `O=c1c(N2CCN(C/C=C/c3ccccc3)CC2)csc2ccc(Cl)cc12`, the z-score is -2.75 (inactive).
Then `O=C(O)c1ccc2c(=O)[nH]c3c(C(=O)NC4CCCCC4)sc(=S)n3c2c1`, with 10.3 (active).
The figure for `CCNc1nc(NCCN(C)C)nc2c1cnn2C` is 1.49 (inactive); for `COc1cccc(C2Nc3cccc4cccc(c34)N2)c1OC` it is 3.46 (inactive); for `CC1=C(C(=O)OCc2ccccc2)C(c2ccc(O)cc2)C2=C(CC(C)(C)CC2=O)N1` (centres undefined) it is 1.82 (inactive).
With `Cc1nn(C)c(C)c1CNC(=O)Cn1c(-c2cccs2)cc2cc(Cl)ccc21`, the z-score was 0.84 (inactive).
As to `Cc1c(C(=O)N2CCC(C)CC2)c(S(=O)(=O)N2CCN(C3CCCCC3)CC2)c(C)n1C`, the z-score was 1.14 (inactive).
Then `CN1CCN(c2cc(NCCCC(=O)O)c3c4c(onc24)-c2ccccc2C3=O)CC1`, with 1.94 (inactive); and `COC(=O)C(=O)c1c(-c2ccc(Br)cc2)[nH]c2ccccc12`, with 1.05 (inactive).
Then `O=C(Nc1nc2nc(-c3ccccc3)cc(=O)n2[nH]1)C1CCCCC1`, with 0.88 (inactive).
Consider `C=CCOC(=O)C1=C(C)NC2=C(C(=O)CC(C)(C)C2)C1c1cc2c(cc1Cl)OCO2` (centres undefined), for which the z-score was 0.26 (inactive).
In the case of `C=CCN(Cc1nc(-c2cccc(C)c2)no1)S(=O)(=O)c1ccccc1`, the z-score is 1.74 (inactive).
In the case of `O=C(CSc1ccc(-c2cccs2)nn1)Nc1ccc(Br)cc1`, the z-score is 2.14 (inactive).
Then `Cc1ccc2occ(C3Nc4cc(C)c(C)cc4NC4=C3C(=O)CC(C)(C)C4)c(=O)c2c1` (centres undefined), with 0.26 (inactive).
As for `COc1cc(C)c(S(=O)(=O)N2CCc3cc4cc(C)ccc4nc32)cc1C`, the z-score is -1.52 (inactive).
The figure for `CCCC1CNc2cc(C)ccc2O1` (centres undefined) is 2.06 (inactive); for `O=C1c2ccccc2S(=O)(=O)N1Cc1nnnn1-c1ccccc1` it is 2.08 (inactive); for `Cc1ccc(S(=O)(=O)Nc2cccc(-c3cn4ccccc4n3)c2)cc1C` it is 0.58 (inactive).
The figure for `COc1ccc(-n2c(=O)[nH]c(=O)c3sc(NC(=O)Nc4ccccc4)nc32)cc1` is -0.15 (inactive); for `Cc1cc(=O)oc2c1c(C)nn2-c1cccc(Br)c1` it is 2.1 (inactive).
The figure for `Cc1cc(NS(=O)(=O)c2ccc(-n3cccn3)cc2)ccc1Br` is 0.31 (inactive).
As for `O=C(O)c1[nH]c2ccccc2c1-n1cccc1`, the z-score is 13.1 (active).
The figure for `COc1ccccc1C1OC(c2cc(C3CC3)nc3ccccc23)=NN1C(C)=O` (centres undefined) is 1.12 (inactive); for `CCN(CC)C(=O)Cn1c(-n2nc(C)cc2C)nc2c(c1=O)CCCC2` it is 1.12 (inactive); for `COc1ccc(-c2nn3c(-c4ccccc4)nnc3s2)cc1OC` it is 21 (active).
Then `COCCCN1C(=O)c2cc3sccc3n2CC1(C)C(=O)NC1CCCC(C)C1C` (centres undefined), with 2.51 (inactive); and `CC(C)NC(=O)c1sc(=S)n2c1[nH]c(=O)c1ccc(C(=O)NCCN(C)C)cc12`, with 7.52 (active).
For `CCCN1C(=O)c2cc3sccc3n2CC1(C)C(=O)NC1CCC(C)CC1` (centres undefined), the z-score was 1.88 (inactive).
Regarding `COC(=O)c1ccc2c(=O)n3nc(Nc4ccc(F)c(F)c4)sc3nc2c1`, the z-score was -0.18 (inactive).
The figure for `Cc1ccc2cc(-c3noc(CCC(N)=O)n3)c(=O)[nH]c2c1` is 6.88 (active).
In the case of `CCCOC(=O)C1=C(C)Nc2nnnn2C1c1cc(Br)ccc1OC` (centres undefined), the z-score was -6.75 (inactive).
As for `CCOC(=O)C1CCN(C2C(=O)c3ccccc3N2C(C)=O)CC1` (centres undefined), the z-score was 1.39 (inactive).
On to `NC(=O)Cn1c(=O)n(Cc2ccc(Cl)cc2)c(=O)c2cccnc21`, for which the z-score is -0.39 (inactive).
In the case of `Cc1ccn2c(=O)c(C(=O)NCCCOC(C)C)c(O)nc2c1`, the z-score is 0.76 (inactive).
For the molecule `O=C(CSc1nnc(-c2cccnc2)n1-c1ccccc1)c1ccc(F)cc1`, the z-score was 1.26 (inactive).
The figure for `COc1ccc(-c2nnc(-c3ccccc3)o2)cc1S(=O)(=O)N1CCc2ccccc2C1` is 0.08 (inactive); for `O=C(CSc1nnc2scc(-c3ccccc3)n12)N1CCOCC1` it is 0.4 (inactive); for `O=c1ccc2cc(S(=O)(=O)N3CCN(C4CCCCC4)CC3)ccc2[nH]1` it is 18.9 (active).
Consider `CC1CCCC(NC(=O)C(C)n2ncn3cccc3c2=O)C1C` (centres undefined), for which the z-score was 11 (active).
Then `COc1ccc(-c2nc3sccn3c2Nc2ccc(Cl)cc2)cc1`, with 0.26 (inactive).
Then `COc1ccc(N2CSC3=C(C#N)C(c4cccc(Br)c4)CC(=O)N3C2)cc1` (centres undefined), with -0.77 (inactive).
On to `Cc1cc2c3c([nH]c2cc1S(=O)(=O)Nc1ccccc1F)CC(C)(C)CC3=O`, for which the z-score is 0.08 (inactive).
The figure for `CCc1ccc(S(=O)(=O)Nc2cccc(-c3ccc(S(C)(=O)=O)nn3)c2)s1` is -0.88 (inactive); for `C#CCSc1nc2c(c(=O)[nH]1)C(c1ccc(O)c(O)c1)CC(=O)N2` (centres undefined) it is 26.9 (active).
Then `Cc1cccc(-n2nc(C)c3c(C)cc(=O)oc32)c1`, with -1.35 (inactive); and `CC1CCC(NC(=O)C2(C)Cn3c(cc4occc43)C(=O)N2CCN(C)C2CCCCC2)CC1` (centres undefined), with 0.99 (inactive).

The values above are taken from PubChem BioAssay AID1259389 (Center for Chemical Genomics, University of Michigan, 2018).
